Bioassay records: PubChem BioAssay, several laboratories
SARS 3CLpro inh – SARS-CoV 3CLpro protease inhibition; P0C6X7; recombinant SARS-CoV 3CLpro, quenched FRET peptide cleavage; inhibition, % at 6 µM; hit rate 0.14% among 290,000; AID 1706; in the data active means inhibition above about 12%
PrP 5UTR inh – inhibition of PrP 5' UTR reporter expression. hit rate 0.35% among 340,000. cell-based PrP 5' UTR mRNA reporter, plate reader. AID 488862. inhibition, % (concentration not given with the values); in the data active means inhibition above about 52%
PrPC TRFRET – cell surface PrPC inhibition, primary TR-FRET screen. TR-FRET read-out. inhibition, % at 13.8 µM. hit rate 0.43% among 370,000. AID 720596; in the data active means inhibition above about 24%
RecA splice inh – blocks M. tuberculosis RecA intein splicing; P9WHJ3; cell-free RecA intein splicing, fluorescence; inhibition, % (no concentration beside the values); hit rate 0.75% among 290,000; in the data active means inhibition above about 30%; inconclusive means no clear call, values can overlap the other calls
Target sequence (P9WHJ3 whole entry, looked up, canonical isoform): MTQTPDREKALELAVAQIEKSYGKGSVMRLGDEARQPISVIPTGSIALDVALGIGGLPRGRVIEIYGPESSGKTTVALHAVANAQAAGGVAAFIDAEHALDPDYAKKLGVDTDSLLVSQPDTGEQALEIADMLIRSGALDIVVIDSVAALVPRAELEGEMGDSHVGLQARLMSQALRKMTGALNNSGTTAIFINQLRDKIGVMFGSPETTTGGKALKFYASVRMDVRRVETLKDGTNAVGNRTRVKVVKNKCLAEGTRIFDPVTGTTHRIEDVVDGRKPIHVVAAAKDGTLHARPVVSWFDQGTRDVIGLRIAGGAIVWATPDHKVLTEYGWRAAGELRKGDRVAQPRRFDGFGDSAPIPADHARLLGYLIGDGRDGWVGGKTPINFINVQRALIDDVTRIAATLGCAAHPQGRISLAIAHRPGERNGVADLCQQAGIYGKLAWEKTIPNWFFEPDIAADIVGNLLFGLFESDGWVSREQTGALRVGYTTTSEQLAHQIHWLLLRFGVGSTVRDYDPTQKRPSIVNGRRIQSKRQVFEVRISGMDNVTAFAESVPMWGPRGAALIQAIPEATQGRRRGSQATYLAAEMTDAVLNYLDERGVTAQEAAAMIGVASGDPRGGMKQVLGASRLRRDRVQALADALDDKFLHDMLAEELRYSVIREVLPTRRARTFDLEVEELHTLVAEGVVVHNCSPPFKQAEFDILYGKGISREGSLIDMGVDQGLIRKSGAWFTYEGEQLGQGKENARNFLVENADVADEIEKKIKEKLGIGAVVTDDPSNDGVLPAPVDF
Mtb hypoxia inh – inhibitors of hypoxia-regulated fluorescent reporter in Mycobacterium tuberculosis; hit rate 0.1% among 300,000; M. tuberculosis hypoxia-regulated fluorescent reporter, fluorescence; fluorescence inhibition, % (no concentration beside the values); in the data active means fluorescence inhibition mostly above about 23%, no sharp cut-off; inactive means mostly below about 17%
BJeLR lethal – BJeLR cell viability loss; BJeLR (HRASV12) viability, CellTiter-Glo ATP luminescence, 48 h; inhibition, % (concentration not given with the values); hit rate 0.17% among 300,000; in the data active means inhibition above about 50%; inconclusive means no clear call, values can overlap the other calls
PrP UTR cherry – prion 5' UTR mRNA inhibition, cherry-pick retest; shares compounds with PrP 5UTR inh; cell-based prion protein 5' UTR reporter, plate reader; inhibition, % at 2.5 µM; hit rate 48% among 1,100; AID 504592; in the data active means inhibition above about 54%; inconclusive means no clear call, values can overlap the other calls
Large screens that a line does not name were inactive (follow-up assays come after a bar, where shown). An excerpt weighted towards active compounds, which were near 1.4% of everything screened.

NC(=S)NN=Cc1nccc2ccccc12	PrP 5UTR inh 78.6 (no result: SARS 3CLpro inh, RecA splice inh, BJeLR lethal) | PrP UTR cherry 71.0
COCCn1c(C)cc(C2=NNC(=NC3CC3)SC2)c1C	PrP 5UTR inh 92.3 | PrP UTR cherry 94.0
O=C(CCC1CCCCC1)NCCN1C2=NCC(Cc3ccc(O)cc3)N2CC1Cc1ccc(O)cc1 (stereo not given)	none (no result: SARS 3CLpro inh, PrP 5UTR inh, PrPC TRFRET, RecA splice inh, BJeLR lethal)
COc1ccc(S(=O)(=O)Nc2ccc3c(c2)C(=O)N(C(C)CO)CC(C)C(CN(C)C(=O)Nc2ccc4c(c2)OCO4)O3)cc1 (stereo not given)	none (no result: SARS 3CLpro inh, PrP 5UTR inh, PrPC TRFRET, RecA splice inh, BJeLR lethal)
CN1CC2C3C(=O)N(C)C(=O)C3[C@](C)(C1=O)N2C(=O)c1ccc(F)cc1 (stereo not given in full)	none (no result: SARS 3CLpro inh, PrP 5UTR inh, PrPC TRFRET, RecA splice inh, BJeLR lethal)
COc1ccc2c(c1)/C(=C/c1cc(OC)c(OC)c(OC)c1)C(=O)N2	PrP 5UTR inh 64.2 (no result: SARS 3CLpro inh, RecA splice inh, Mtb hypoxia inh, BJeLR lethal) | PrP UTR cherry 73.1
CCOc1ccc(NC(=O)Nc2cc(OCC(F)(F)F)cc(OCC(F)(F)F)c2)cc1	none
CCc1noc(C)c1C(=O)N(C)CC(=O)Nc1cccc(OC)c1	PrP 5UTR inh 88.7 (no result: SARS 3CLpro inh, RecA splice inh, BJeLR lethal) | PrP UTR cherry inactive
CCOc1ccc(NC(=Nc2nc(C)cc(C)n2)NC(C)=O)cc1	none (no result: SARS 3CLpro inh, PrP 5UTR inh, PrPC TRFRET, RecA splice inh, BJeLR lethal)
COCCCN=C1NN=C(c2cc(C)n(Cc3ccco3)c2C)CS1	PrP 5UTR inh 68.0, BJeLR lethal 60.5 | PrP UTR cherry 81.9
CC(=O)OC(C)(C)/C=C/C(=O)[C@](C)(O)[C@H]1[C@H](O)C[C@@]2(C)[C@@H]3CC=C4[C@H](C[C@H](O)C(=O)C4(C)C)[C@]3(C)C(=O)C[C@]12C	PrP 5UTR inh 79.2 (no result: PrPC TRFRET, RecA splice inh, Mtb hypoxia inh, BJeLR lethal) | PrP UTR cherry 88.1
CN1C2CCC1C(C(=O)O)C(OC(=O)c1ccccc1)C2 (stereo not given)	none (no result: SARS 3CLpro inh, RecA splice inh, Mtb hypoxia inh, BJeLR lethal)
CC(=O)C1=C(C)OC(N)=C(C#N)C1c1ccncc1 (stereo not given)	none (no result: Mtb hypoxia inh)
O=C(O)c1cccc(N/N=C/c2cccs2)c1	PrP 5UTR inh 65.2 (no result: Mtb hypoxia inh) | PrP UTR cherry 63.5
COc1ccc(C(C#N)=C2C=CC(=NO)C(C)=C2Cl)cc1	PrP 5UTR inh 71.3 (no result: SARS 3CLpro inh, RecA splice inh, Mtb hypoxia inh, BJeLR lethal) | PrP UTR cherry inactive
COc1ccc(/C=C2\SC(=S)N(CCCC(=O)NNC(=O)c3ccccc3O)C2=O)cc1	PrP 5UTR inh 59.6 (no result: Mtb hypoxia inh) | PrP UTR cherry 73.7
COc1cccc(CNC(=O)c2ccc3c(c2)N(C)CCS3)c1OC	PrP 5UTR inh 58.9 | PrP UTR cherry inactive
Cc1ccc2c(c1)C1C(CO2)C(c2ccccc2)[C@]2(C)C(=O)N(Cc3ccc(Cl)cc3)CC(=O)N12 (stereo not given in full)	none (no result: SARS 3CLpro inh, PrP 5UTR inh, PrPC TRFRET, RecA splice inh, BJeLR lethal)
CCN(C[C@H]1N[C@@](Cc2ccccc2)(C(=O)OC)[C@H]2C(=O)N(C)C(=O)[C@@H]12)S(=O)(=O)c1ccc(C(C)(C)C)cc1	PrP 5UTR inh 59.5 (no result: SARS 3CLpro inh, RecA splice inh, BJeLR lethal) | PrP UTR cherry inactive
CC(=O)OC(C)(C)/C=C/C(=O)C(C)(O)C1C(O)CC2(C)C3CC=C4C(CC(O)C(=O)C4(C)C)C3(C)C(=O)CC12C (stereo not given)	PrP 5UTR inh 80.5, PrPC TRFRET 33.6 (no result: SARS 3CLpro inh, RecA splice inh, Mtb hypoxia inh, BJeLR lethal) | PrP UTR cherry 90.4
Cc1cc(C2=NNC(=NC3CC3)SC2)c(C)n1Cc1ccco1	PrP 5UTR inh 87.7 (no result: RecA splice inh, BJeLR lethal) | PrP UTR cherry 86.9
C=CCn1c(C)cc(C2=NNC(=NC(C)(C)C)SC2)c1C	PrP 5UTR inh 65.4 (no result: Mtb hypoxia inh) | PrP UTR cherry 66.4
COc1ccc2c(c1OC)c(=O)n1c3ccc(OC(C)C(=O)NCCCN4CCOCC4)cc3c3ccnc2c31 (stereo not given)	PrP 5UTR inh 54.2 (no result: PrPC TRFRET, Mtb hypoxia inh) | PrP UTR cherry inactive
Cc1c(NS(=O)(=O)c2ccc(C(=O)NCc3ccccc3)cc2)c(=O)n(-c2ccccc2)n1C	PrP 5UTR inh 55.5 | PrP UTR cherry inactive
COC(=O)C1=C(c2ccc(F)cc2F)CC2CCC1N2C(=O)N1CCC(O)CC1 (stereo not given)	none (no result: SARS 3CLpro inh, PrP 5UTR inh, PrPC TRFRET, RecA splice inh, BJeLR lethal)
Cc1nc2ccccn2c1C(=O)NC1CCCc2ccccc21 (stereo not given)	PrP 5UTR inh 60.2 | PrP UTR cherry inconclusive
Cc1cc(C)c(C2C(C#N)=C(N)Oc3n[nH]c(C)c32)cc1CN1CCCC1 (stereo not given)	none
O=C(c1ccc2c(c1)OCO2)N1CCC2(CC1)Oc1ccc(Cl)cc1C(=O)C21CC(c2cccnc2)=NO1 (stereo not given)	PrP 5UTR inh 53.1 (no result: SARS 3CLpro inh) | PrP UTR cherry inactive
Cc1cc(C2=NNC(=NC3CC3)SC2)c(C)n1-c1ccccc1	PrP 5UTR inh 94.5 | PrP UTR cherry 94.3
OCC1OC(Oc2c[nH]c3ccccc23)C(O)C(O)C1O (stereo not given)	PrP 5UTR inh 67.9 (no result: SARS 3CLpro inh) | PrP UTR cherry inactive
COc1ccccc1/C=N/NC(=O)c1c(-c2ccccc2)noc1C	none (no result: Mtb hypoxia inh)
CCOC(=O)C1C(OC(=O)c2ccccc2)CC2CCC1N2C (stereo not given)	PrP 5UTR inh 69.6 (no result: SARS 3CLpro inh, RecA splice inh, Mtb hypoxia inh, BJeLR lethal) | PrP UTR cherry inactive
COc1ccc(OC)c(C2CC(=O)C(C)C(c3cc(OC)ccc3OC)N2)c1 (stereo not given)	none
Cc1ccccc1CSc1nnc([C@@H]2CCCN2)o1	PrP 5UTR inh 73.6 | PrP UTR cherry inactive
O=C(CSc1cn(CCNC(=O)c2ccc3ccccc3c2)c2ccccc12)NCc1ccco1	PrP 5UTR inh 58.1 | PrP UTR cherry inactive
Cc1ccc(NC(=O)c2cc3ccccc3oc2=O)cc1S(=O)(=O)N(C)C	PrP 5UTR inh 90.4 (no result: PrPC TRFRET) | PrP UTR cherry 89.6
COC(=O)c1c(NC(=O)c2ccccc2)sc2c1CC(C)(C)NC2(C)C	none
COc1cccc(N=Nc2c(N)[nH][nH]c2=O)c1	none
O=C(Nc1cccc(O)c1)c1cc(-c2ccc3c(c2)OCO3)on1	PrP 5UTR inh 58.2 (no result: Mtb hypoxia inh) | PrP UTR cherry inconclusive
COC(=O)c1ccc(C(NC(=O)OCc2ccccc2)C(C)=CC(C)C(=O)NCc2ccc(OC)c(OC)c2)cc1 (stereo not given)	none (no result: SARS 3CLpro inh, PrP 5UTR inh, PrPC TRFRET, RecA splice inh, BJeLR lethal)
